Results published in PubChem BioAssay (NCI).
Compounds without any hit were thinned out: in the full panel of roughly 83,000, 20% have a hit.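 Single-dose data. Exposure time 48 hours. Values below 10 considered active.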 Unmarked numbers belong to inactive results. Calls of active or inactive are those of the source.

Test system: SR leukemia
Test: NCI-60 one-dose screen, 48 h (100 = growth as untreated, 0 = no growth, -100 = all killed)
Conditions: 10 µM

Structure (SMILES)	growth
NS(=O)(=O)Oc1ccc(NC(=O)C2CCCCCC2)cc1	98.5%
O=C(CSc1nnc(-c2cccnc2SCc2ccccc2)o1)Nc1nc(Cl)cc(Cl)n1	101%
O=C1/C=C/[C@@H](O)[C@@H]2C[C@@H](O)C[C@H]2/C=C/CCC[C@H](CCc2ccc(NC(=S)Nc3ccc4c(c3)C(=O)OC43c4ccc(O)cc4Oc4cc(O)ccc43)cc2)O1	6.14% (active)
O=C(CCl)Nc1ccc(Cc2ccc(NC(=O)CCl)cc2)cc1	5.61% (active)
Cc1cc(Cl)ccc1Nc1nc(C(F)(F)F)ccc1C(=O)N/N=C/c1c(Cl)cccc1Cl	-26.6% (active)
COc1ccc2c(c1)C(=O)/C(=C/c1ccc([N+](=O)[O-])o1)O2	2.34% (active)
S=C(SSC(=S)N(c1ccccc1)c1ccccc1)N(c1ccccc1)c1ccccc1	92.6%
CC(C)=CCC/C(C)=C/CC/C(C)=C/CC/C=C(\C)CC/C=C(\C)CCC(=O)Nc1ccn(C2OC(CO)C(O)C2(F)F)c(=O)n1 (stereo not given)	-16.1% (active)
c1ccc(/C(=N\Nc2ccc3ccccc3n2)c2ccccn2)cc1	-23.6% (active)
c1ccc(CSc2ncccc2-c2nnc(SCCN3CCOCC3)o2)cc1	104%
CN(C)c1ncnc2c1nnn2C1OC(CO)C(O)C1O (stereo not given)	31.3%
COc1ccccc1/C=N\N/C(N)=N\N=C\c1ccccc1OC	-23.1% (active)
COc1cc(/C=C/c2cc(/C=C/c3ccc(O)c(OC)c3)nc(N)n2)ccc1O	-7.94% (active)
O=C(/C=C/c1cccc(B(O)O)c1)c1cccc(B(O)O)c1	3.2% (active)
CN(C)CCC1(c2ccccc2)CCN(C)C1=O (stereo not given)	112%
COc1ccc(/C=C/c2nnc(/C=C/c3ccc(OC)c(OC)c3)o2)cc1OC	11.6%
CN(C)c1ccc(/C=N/NC(=O)c2ccccc2Nc2cccc(C(F)(F)F)c2)cc1	85%
CN(C)CCOc1ccc(-c2nc3sccn3c2-c2ccnc(S(C)(=O)=O)n2)cc1	109%
COc1ccc(CCN2CCC(Nc3nc4ccccc4n3Cc3ccc(F)cc3)CC2)cc1	-54.6% (active)
O=C(CN(C1CCCCC1)C1CCCCC1)Nc1ccc(S(=O)(=O)c2ccc(NC(=O)CN(C3CCCCC3)C3CCCCC3)cc2)cc1	-51.4% (active)

Structure (SMILES)	growth
COc1ccc2nc(-c3ccc(Cl)cc3)cc(-c3nnc(SC/C(=N\O)c4ccccc4)n3-c3ccccc3)c2c1	67.1%
Cc1cc(CSc2ccccc2C(=O)N2CC=C(c3ccccc3)CC2)on1	85.3%
CCOC(=O)c1cc(C(=O)c2cc(OC)c(OC)c(OC)c2)n2nc(C)ccc12	23%
O=C(O)c1ccc(-n2cc(CNc3ccc(Cl)cc3)c(-c3ccccc3)n2)cc1	69.1%
CNC(=O)c1cc(Oc2ccc3c(c2)sc2nc(-c4ccc(N)cc4)cn23)ccn1	28.3%
Nc1ccc(CC[C@H]2CCC/C=C/[C@@H]3C[C@H](O)C[C@H]3[C@H](O)/C=C/C(=O)O2)cc1	1.1% (active)
CNC(=O)c1cn(C2CC2)c2cc(N3CCN(C(=O)c4cc(OC)c(OC)c(OC)c4)CC3)c(F)cc2c1=O	92.2%
CN1CCN(C2=Nc3ccccc3Oc3ccc(Cl)cc32)CC1	76.9%
COc1ccc(Cc2cnc(N)nc2N)cc1OC	98.9%
COc1ccc(C(c2ccc(OCCN(C)C)cc2)c2cc3ccccc3c3ccccc23)cc1 (stereo not given)	-30.6% (active)
O=C(N/N=C/c1ccc(Cl)cc1)c1ccccc1Nc1cccc(C(F)(F)F)c1	45.7%
CC(=O)O[C@@]12CO[C@@H]1C[C@H](O)[C@@]1(C)C(=O)[C@H](O)C3=C(C)[C@@H](OC(=O)[C@H](O)[C@@H](NC(=O)OC(C)(C)C)c4ccccc4)C[C@@](O)([C@@H](OC(=O)c4ccccc4)C12)C3(C)C (stereo not given in full)	11.1%
CS(=O)(=O)c1nccc(-c2c(-c3cccc(OCCc4ccccc4)c3)nc3sccn23)n1	85.8%
C(=N\Nc1ncnc2sc3c(c12)CCNC3)/c1cccc2ccccc12	22%
CNS(=O)(=O)Oc1ccc(-c2sc3cc(OS(=O)(=O)NC)ccc3c2C(=O)c2ccc(OCCN3CCCCC3)cc2)cc1	27%
CCCCC/C=C/C/C=C/CCCCCCCC1=NC(C)(C)CN1C(C)C	2.99% (active)
C#C[C@]1(O)CCC2C3CCc4cc(OC5CCCC5)ccc4C3CC[C@@]21C (stereo not given in full)	15.1%
O=C(N/N=C/c1c(Cl)cccc1Cl)c1ccccc1Nc1cccc(C(F)(F)F)c1	70.8%
COc1cccc(-c2nc3sccn3c2-c2cccc(S(C)(=O)=O)c2)c1	94.7%
CC(=O)Nc1ccc(S(=O)(=O)c2ccnc3cc(Cl)ccc23)cc1	83.3%
